TDP1 inh = qHTS Assay for Inhibitors of Tyrosyl-DNA Phosphodiesterase (TDP1); Tyrosyl-DNA phosphodiesterase 1 (Homo sapiens), Q9NUW8; recombinant TDP1, AlphaScreen DNA substrate cleavage; Potency, µM (titrated, usually from 130 µM), for inactives: top-dose activity change, negative = inhibition, actives largely listed as inhibitors; 350,000 compounds, 0.28% hits; AID 485290, 2010; note: nearly all actives have a fitted effect of over 40% in size
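AlphaScreen read-out: signal falls as enzyme removes the 3' tyrosine-FITC from a 5'-biotinylated DNA oligo (15 nM, 5 min, RT). Enzyme was E. coli-made recombinant Tdp1 at 1 nM, exposed to compound for 15 min beforehand; beads 10 ug/ml, 10 min.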
RORg inh = qHTS for inhibitors of ROR gamma transcriptional activity | Potency, µM (highest dose often 53.6 µM), for the others: at the top dose activity change, negative = inhibition, most hits filed as inhibitors | Drosophila S2 Gal4-RORgamma UAS-luciferase reporter, 20 h | Nuclear receptor ROR-gamma (Mus musculus), P51450 | AID 2551, 2010 | 310,000 compounds, 5.4% hits; note: nearly all actives have a fitted effect of over 60% in size
Target sequence (P51450 whole entry, looked up, the tested form may be a part): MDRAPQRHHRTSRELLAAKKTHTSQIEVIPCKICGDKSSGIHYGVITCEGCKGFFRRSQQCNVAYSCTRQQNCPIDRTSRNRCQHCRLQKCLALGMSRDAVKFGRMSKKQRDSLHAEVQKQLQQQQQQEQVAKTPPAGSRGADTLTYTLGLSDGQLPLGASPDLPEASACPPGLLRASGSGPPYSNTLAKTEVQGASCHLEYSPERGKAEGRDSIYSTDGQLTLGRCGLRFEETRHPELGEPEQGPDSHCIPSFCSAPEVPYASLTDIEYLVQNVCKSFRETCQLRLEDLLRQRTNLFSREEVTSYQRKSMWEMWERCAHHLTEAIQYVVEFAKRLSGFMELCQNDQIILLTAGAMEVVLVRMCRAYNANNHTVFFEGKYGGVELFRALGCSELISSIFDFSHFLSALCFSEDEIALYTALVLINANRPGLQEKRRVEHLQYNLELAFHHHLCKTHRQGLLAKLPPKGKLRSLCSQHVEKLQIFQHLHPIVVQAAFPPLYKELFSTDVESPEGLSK
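Using a luciferase readout, inhibitors were identified by reduced reporter activity in Drosophila cells coexpressing a copper-inducible Gal4–ROR gamma fusion and UAS-driven Photinus luciferase, incubated 20 hr after 700 uM copper sulfate.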
DT40 TDP1 no CPT = qHTS for Inhibitors of human tyrosyl-DNA phosphodiesterase 1 (TDP1): qHTS in cells in absence of CPT. DT40 Tdp1-/- hTDP1 cells, no CPT, ATP luminescence, 48 h. Potency, µM (doses to about 46.2 µM), without a hit: at the highest dose activity change, negative = growth inhibition, hits mostly inhibitors. 420,000 compounds, 15% hits; note: nearly all actives have a fitted effect of over 55% in size
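Stably hTDP1-transfected Tdp1-null chicken DT40 cells were treated with library compounds minus camptothecin and grown for at least 48 hr at 37 °C, after which cellular ATP was quantified by luminescence.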
TDP1 cell CPT = qHTS for Inhibitors of human tyrosyl-DNA phosphodiesterase 1 (TDP1): qHTS in cells in presence of CPT; chicken DT40 Tdp1-/-;hTDP1 cells + 20 nM CPT, ATP luminescence, 48 h; 420,000 compounds, 12% hits; Potency, µM (top dose mostly 46.2 µM), for inactives: at the highest dose activity change, negative = growth inhibition, most hits filed as inhibitors; note: nearly all actives have a fitted effect of over 55% in size
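Chicken DT40 Tdp1-/- cells complemented with human TDP1, 400 cells/well, exposed to compounds plus 20 nM camptothecin for at least 48 h at 37 C; viability read as ATP content by CellTiter-Glo luminescence.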
VP16 counter = VP16 counterscreen qHTS for inhibitors of ROR gamma transcriptional activity. Drosophila S2 Gal4-VP16 UAS-luciferase, luminescence, 20 h. Potency, µM (titrated, usually from 53.6 µM), without a hit: top-dose activity, negative = inhibition, hits mostly inhibitors. 310,000 compounds, 3.5% hits;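 note: Gal4-VP16 expression switched on by copper sulfate through the metallothionein promoter; nearly all actives have a fitted effect of over 50% in size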
* = called active by the depositor; u = inconclusive; x = no result shown; [ ] = remark or other dose. Most compounds without a hit are left out; they make up all but 19% or so of the library. Calls come from the whole dose curve; as a rule, active = well fitted curve in the direction sought with a large enough effect; inconclusive = small, poorly fitted or top-dose-only effect, or another doubt; inactive = no such curve, though single readings can be large; an effect the other way counts as inactive or inconclusive. % is set by controls: 0 for no effect and ±100 for the full control effect; potency is the fitted concentration of half-maximal effect.

SMILES | TDP1 inh | RORg inh | DT40 TDP1 no CPT | TDP1 cell CPT | VP16 counter
O=C(Nc1cccc(C(=O)N2CCOCC2)c1)C1CCCCC1 | x | x | 4% | 8% | x
CCN(CC)CC(=O)Nc1ccc(-c2nc3cc(NC(=O)CN(CC)CC)ccc3o2)cc1 | 5% | 7% | 18µM* | 21µM* | 14%
Cc1cc(/C=C(\C#N)C(=O)N2CCOCC2)c(C)n1C1CCCC1 | 10% | u | 12µM* | u | u
O=C(COC(=O)COc1ccc(Cl)cc1)NCCNC(=O)COC(=O)COc1ccc(Cl)cc1 | 3%[0.505 µM] | x | u | 15% | x
COc1cc2[nH]c(=O)c(C(=O)NCc3ccccc3Cl)c(O)c2cc1OC | -1% | 6% | 18µM* | 15µM* | 1%
CCOc1cccc2sc(N(CCN(C)C)C(=O)CCS(=O)(=O)c3ccccc3)nc12 | x | x | -4% | u | x
COc1ccc(Nc2ncc(C(=O)N3CCN(Cc4ccccc4)CC3)c3ccccc23)cc1 | 8% | -2% | u | 18µM* | 1%
COC(=O)/C=C1/S/C(=N/NC(=O)c2ccccc2)NC1=O | 6% | 2.8µM* | 9% | 5% | 0%
O=C(C[C@@H]1C/C=C\C[C@@H](Cc2ccc(F)cc2)C(=O)OC[C@H]2CCCN2C1=O)N[C@H](CO)Cc1ccccc1 | 4% | x | 21µM* | u | x
COc1ccc(NS(=O)(=O)c2ccc3c(c2)Cc2ccccc2-3)cn1 | 4% | 8% | u | u | u
Cc1ccc(CN(C)C(=O)c2cc(S(=O)(=O)N3CCOCC3)ccc2F)o1 | 0% | x | u | 2% | x
CN(C(=O)COC(=O)c1cn(-c2ccccc2)nc1-c1ccccc1)C1CCS(=O)(=O)C1 (stereo not drawn) | -3% | 35% | -4% | -17% | 3%
CCn1c(=O)n(CC)c2cc(N3CCCC3)c(NC(=O)c3ccccc3)cc21 | 8% | -6% | 9.2µM* | 21µM* | -7%
CCCCCCNC(=O)CCNS(=O)(=O)c1ccc(C)cc1 | 8% | 4% | -20% | u | -9%
Cc1ccc(NC(=O)CSc2n[nH]c(-c3ccncc3)n2)cc1 | -6% | 15% | -3% | -3% | 0%
Cc1ccc(NC(=O)c2ccc(COc3ccc4c(c3)CCC4)cc2)c(C)c1 | -4% | 2.2µM* | u | u | 8.9µM*
CCCCc1ccc(-n2c(Cc3cccs3)n[nH]c2=S)cc1 | 4% | 1.4µM* | u | u | u
O=C(c1ccc2c(c1)OCO2)N1CCN(c2ncccn2)CC1 | 1% | 18% | u | 2% | -2%
CC1CC(=O)N(C)c2ccc([N+](=O)[O-])cc2N1 (stereo not drawn) | 2% | -16% | -1% | 22% | -11%
CCOc1ccc(C2SCC(=O)N2c2c(C)n(C)n(-c3ccccc3)c2=O)cc1 (stereo not drawn) | 1% | -4% | -2% | 7% | -2%
c1ccc2c(c1)ccn2CCCN1CCCCC1 | x | x | -5% | -4% | x
O=C(/C=C/c1cccs1)NCc1ccccc1 | 2% | 19% | -10% | -13% | -2%
COc1cc(/C=N/Nc2ccc(C(F)(F)F)cn2)cc(OC)c1O | 0% | u | 18µM* | u | u
Cc1occc1C(=O)Nc1cccc(C(F)(F)F)c1 | 2% | 22% | u | u | 13%
O=C(Nc1ccc(Br)cc1F)c1ccc2nsnc2c1 | 1% | 29% | 8.2µM* | u | 1%
SMILES | TDP1 inh | RORg inh | DT40 TDP1 no CPT | TDP1 cell CPT | VP16 counter
CC(=O)N(c1ccc(Cl)cc1)c1cn(C(C)=O)c2ccccc12 | 2% | 28% | -28% | 4% | -7%
Cc1sc2nc(CN3CCCC3)nc(N3CCN(S(=O)(=O)c4ccccc4)CC3)c2c1C | 2% | x | u | -27% | x
CCCC1=[N+](CC(=O)c2ccccc2)CCn2c(C)ccc21 | 6% | 1% | 2.1µM* | 2.9µM* | -6%
Cc1ccccc1-c1cc2nc(NCCc3ccncc3)n(C)c(=O)c2s1 | x | x | 15µM* | 16µM* | x
CCn1c(=O)n(CC)c2cc(N3CCCCC3)c(NC(=O)Nc3cc(Cl)ccc3OC)cc21 | 10% | x | 18µM* | 23µM* | x
Cc1cc(C)cc(C(=O)NCC(=O)OCC(=O)NC2CC2)c1 | 0% | x | 4% | 6% | x
CCOC(=O)C1CCN(S(=O)(=O)c2cccc3nonc23)CC1 | -1% | -27% | -10% | 9% | 2%
CC(=O)C12OC1CC1C3CCC4=CC(=O)CCC4(C)C3CCC12C (stereo not drawn) | x | 2% | u | u | 1%
CCOc1ccc(NC(=O)CN(c2ccccc2OCC)S(=O)(=O)c2ccccc2)cc1 | 2%[2.28 µM] | x | 18µM* | u | x
CCOC(=O)C(=O)NC12CC3CC(CC(C3)C1)C2 | 4% | 8% | -10% | -5% | 2%
Cc1cc(C(=O)COC(=O)Cc2n[nH]c(=O)c3ccccc23)c(C)n1CC(F)(F)F | 1% | x | -25% | -23% | x
C=C[C@@H]1c2c(F)cccc2N(S(=O)(=O)c2ccc(C)cc2)[C@H](c2ccc(OC(C)=O)cc2)C1(C#N)C#N | 0% | x | 21µM* | u | x
Cc1ccc[n+](-c2nc([O-])sc2C=O)c1 | 28µM* | -14% | 1% | 2% | -6%
CC1=CC(c2ccccc2)n2nc(N3C(=O)C4CC=CCC4C3=O)nc2N1 (stereo not drawn) | 0% | 3%[10 µM] | -1% | 3% | 3%
O=[N+]([O-])c1cccc(Oc2ncccc2[N+](=O)[O-])c1 | x | x | -7% | 0% | x
COC(=O)c1c(-c2ccc(Cl)cc2)noc1N1CCN(c2cc(C)ccc2C)CC1 | 8% | x | 21µM* | 15µM* | x
CCCn1c(=O)c(C(=O)NCCCc2ccccc2)c(O)c2ccccc21 | -13% | u | u | u | u
Cc1ccc2nc(SCC(=O)Nc3ccc(Cl)cc3)nc(=O)n2c1 | 0% | x | u | u | x
Cc1ccc(C)c(Cn2c(=O)n(Cc3ccccc3)c(=O)c3sc4ccccc4c32)c1 | 6% | x | 2% | 6% | x
COc1ccc(CCNC(=O)CSc2cn(CCNC(=O)c3ccc(OC)c(OC)c3)c3ccccc23)cc1OC | 2% | x | 23µM* | u | x
COCCNC(=O)NC12CC3CC(CC(C3)C1)C2 | 0% | 0% | -5% | -13% | -15%
O=C(NCc1ccccc1)c1ccc(CS(=O)(=O)c2ccccc2)o1 | 2% | 31% | 16µM* | 2.6µM* | 14%
N/C(=N\OC(=O)Cc1ccc(Cl)cc1)c1ccccn1 | 4% | -13% | -21% | -15% | u
C[C@]12CCC(=O)C=C1CCC1C2CC[C@@]2(C)C1CCC21OCCO1 (stereo partly drawn) | 0% | x | u | u | x
O=C1[C@@H]2[C@H]3[C@H](O)[C@H](O)C/C(=N/OCc4ccccc4)[C@@H]3CC[C@H]2C(=O)N1c1ccc(F)cc1F | 6%[21 µM] | 14%[10 µM] | x | x | 1%[10 µM]
